Assay results published in ChEMBL document CHEMBL3988442, “University of Dundee, Small-Polar-MMV Screening Library” (2021).
For some assays here: Entries with a potency or affinity are not part of this list.

Tests used:
Parameters in all cases: scale not given: direction of the effect not stated beside the values
[1] = target: Protein translocase subunit SecA (Escherichia coli (strain K12)) (UniProt P10408); test: Assay to Identify E. coli SecA ATPase Inhibitors; format: functional; details: 30 µM
Chain of Protein translocase subunit SecA (Escherichia coli (strain K12)) (P10408 whole entry): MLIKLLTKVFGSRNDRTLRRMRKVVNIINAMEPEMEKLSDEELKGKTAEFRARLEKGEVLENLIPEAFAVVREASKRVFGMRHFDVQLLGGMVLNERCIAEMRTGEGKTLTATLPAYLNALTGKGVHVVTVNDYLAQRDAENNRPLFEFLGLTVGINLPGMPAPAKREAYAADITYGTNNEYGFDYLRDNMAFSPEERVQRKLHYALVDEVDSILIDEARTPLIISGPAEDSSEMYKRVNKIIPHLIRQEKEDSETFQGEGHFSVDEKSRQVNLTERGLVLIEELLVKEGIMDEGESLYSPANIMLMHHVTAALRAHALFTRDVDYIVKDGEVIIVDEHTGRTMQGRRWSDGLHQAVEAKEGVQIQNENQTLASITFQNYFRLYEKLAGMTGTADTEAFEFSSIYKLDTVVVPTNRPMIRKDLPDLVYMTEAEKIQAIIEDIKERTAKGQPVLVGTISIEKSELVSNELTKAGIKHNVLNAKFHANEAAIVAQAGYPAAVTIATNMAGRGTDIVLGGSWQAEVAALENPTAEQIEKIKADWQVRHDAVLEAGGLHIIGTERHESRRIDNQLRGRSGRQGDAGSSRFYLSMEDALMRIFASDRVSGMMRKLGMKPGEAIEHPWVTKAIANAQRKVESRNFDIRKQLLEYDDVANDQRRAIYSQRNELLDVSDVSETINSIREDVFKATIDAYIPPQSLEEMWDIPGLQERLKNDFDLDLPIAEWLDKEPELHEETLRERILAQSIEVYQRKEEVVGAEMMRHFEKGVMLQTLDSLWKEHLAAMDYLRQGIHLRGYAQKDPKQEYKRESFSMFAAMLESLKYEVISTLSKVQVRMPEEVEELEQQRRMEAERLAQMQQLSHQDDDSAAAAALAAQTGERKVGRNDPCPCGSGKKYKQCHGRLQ

[2] = target: T1, Ubiquitin-activating enzyme e1, putative (Leishmania donovani (strain BPK282A1)) (UniProt E9BSI1); test: Leishmania donovani Ubiquitin Activating Enzyme (LdE1); format: functional; details: 30 µM
T1 sequence (whole entry): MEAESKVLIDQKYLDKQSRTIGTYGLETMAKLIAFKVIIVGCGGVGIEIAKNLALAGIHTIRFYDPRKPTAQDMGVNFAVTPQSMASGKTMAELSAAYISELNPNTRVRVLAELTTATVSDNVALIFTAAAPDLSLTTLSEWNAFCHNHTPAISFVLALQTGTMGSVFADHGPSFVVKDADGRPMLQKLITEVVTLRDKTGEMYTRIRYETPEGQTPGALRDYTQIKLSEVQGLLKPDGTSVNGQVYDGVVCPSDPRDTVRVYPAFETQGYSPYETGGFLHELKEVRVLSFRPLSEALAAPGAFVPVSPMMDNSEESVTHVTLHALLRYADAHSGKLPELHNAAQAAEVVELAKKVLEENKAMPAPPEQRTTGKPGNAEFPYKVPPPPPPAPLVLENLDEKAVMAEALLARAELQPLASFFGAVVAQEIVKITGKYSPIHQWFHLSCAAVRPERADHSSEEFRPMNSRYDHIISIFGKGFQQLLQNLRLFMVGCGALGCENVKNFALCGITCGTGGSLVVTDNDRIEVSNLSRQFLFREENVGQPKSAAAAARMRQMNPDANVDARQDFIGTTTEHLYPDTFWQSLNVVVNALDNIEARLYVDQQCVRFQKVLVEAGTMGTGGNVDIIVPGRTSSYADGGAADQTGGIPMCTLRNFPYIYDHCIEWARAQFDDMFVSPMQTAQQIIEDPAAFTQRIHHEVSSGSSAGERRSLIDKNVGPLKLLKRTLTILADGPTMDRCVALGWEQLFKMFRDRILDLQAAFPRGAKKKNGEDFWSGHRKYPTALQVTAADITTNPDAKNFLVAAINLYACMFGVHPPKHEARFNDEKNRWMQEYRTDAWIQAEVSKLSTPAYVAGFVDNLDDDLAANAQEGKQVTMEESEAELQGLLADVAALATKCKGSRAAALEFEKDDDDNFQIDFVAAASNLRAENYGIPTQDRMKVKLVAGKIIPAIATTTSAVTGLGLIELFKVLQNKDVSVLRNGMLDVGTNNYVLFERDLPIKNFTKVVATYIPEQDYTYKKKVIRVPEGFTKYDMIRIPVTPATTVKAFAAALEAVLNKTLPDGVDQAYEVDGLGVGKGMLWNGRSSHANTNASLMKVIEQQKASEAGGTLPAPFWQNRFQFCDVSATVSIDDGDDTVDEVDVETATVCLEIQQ

[3] = target: AMP-activated protein kinase, AMPK (Homo sapiens) (UniProt P54646+O43741+P54619+Q9UGJ0+Q9Y478+Q13131+Q9UGI9); test: AMP-dependent Kinase enzyme assay. An in vitro enzyme assay that detects ADP turnover that is directly proportional to AMPK activity. This uses naive AMPK that is activated during the assay with MK-8722; format: functional; details: 30 µM
[4] = target: Sialic acid-binding Ig-like lectin 9 (Homo sapiens) (UniProt Q9Y336); test: Hs-Siglec9 ALPHAscreen SOP 20170721; details: 10 µM
Chain of Sialic acid-binding Ig-like lectin 9 (Homo sapiens) (Q9Y336 whole entry): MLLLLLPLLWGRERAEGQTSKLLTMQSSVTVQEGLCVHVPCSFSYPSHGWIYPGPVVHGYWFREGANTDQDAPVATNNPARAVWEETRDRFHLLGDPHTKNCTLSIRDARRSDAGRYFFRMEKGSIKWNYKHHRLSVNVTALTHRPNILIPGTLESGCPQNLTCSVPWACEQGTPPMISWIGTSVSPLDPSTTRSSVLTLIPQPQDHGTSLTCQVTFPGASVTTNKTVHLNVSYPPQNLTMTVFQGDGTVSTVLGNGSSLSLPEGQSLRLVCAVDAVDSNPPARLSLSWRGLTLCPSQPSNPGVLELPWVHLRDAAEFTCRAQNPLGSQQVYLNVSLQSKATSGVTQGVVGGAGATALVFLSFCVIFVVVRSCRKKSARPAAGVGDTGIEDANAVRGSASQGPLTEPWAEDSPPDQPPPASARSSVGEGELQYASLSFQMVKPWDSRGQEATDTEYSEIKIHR

Trypanosoma cruzi = test: Trypanosoma cruzi phosphomannomutase and mannose-1-phosphate guanylyltransferase assay; format: functional; details: 10 µM
[5] = target: T2, Arginase-2, mitochondrial (Homo sapiens) (UniProt P78540); test: in vitro enzyme assay to detect the production of urea directly proportional to the activity of Arginase II; format: functional; details: 33.3 µM; further: in the data most compounds retested in dose-response had high values
T2 sequence (whole entry): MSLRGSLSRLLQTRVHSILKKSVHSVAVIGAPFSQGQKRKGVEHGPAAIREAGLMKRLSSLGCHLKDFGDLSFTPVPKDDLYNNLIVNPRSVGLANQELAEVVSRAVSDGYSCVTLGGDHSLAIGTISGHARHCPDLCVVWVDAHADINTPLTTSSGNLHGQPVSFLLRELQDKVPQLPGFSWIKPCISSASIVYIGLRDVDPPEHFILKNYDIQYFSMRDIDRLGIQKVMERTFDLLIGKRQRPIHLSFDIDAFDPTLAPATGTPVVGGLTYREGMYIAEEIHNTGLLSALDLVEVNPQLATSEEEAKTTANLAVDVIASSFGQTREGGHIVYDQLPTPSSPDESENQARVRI

[6] = target: T3, Proteasome subunit beta (Trypanosoma cruzi) (UniProt O96673); test: Trypanosoma cruzi proteasome chymotrypsin-like activity (TcProtChymo) assay.; further: in the data most compounds retested in dose-response had high values; format: functional; details: 9.37 µM
T3 sequence (whole entry): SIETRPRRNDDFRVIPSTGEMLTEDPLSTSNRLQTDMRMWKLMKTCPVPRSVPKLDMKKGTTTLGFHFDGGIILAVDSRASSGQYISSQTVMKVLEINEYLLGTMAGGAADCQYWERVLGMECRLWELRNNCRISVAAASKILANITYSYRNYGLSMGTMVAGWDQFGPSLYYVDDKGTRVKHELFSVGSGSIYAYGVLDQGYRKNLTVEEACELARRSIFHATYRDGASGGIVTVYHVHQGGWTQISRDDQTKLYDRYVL

Homo sapiens = organism: Homo sapiens; test: To identify inhibition of the IFN signalling (Jak-Stat) pathway via expression of an eGFP reporter gene under the control of an IFN-stimulated response element (ISRE) containing MxA promoter.; format: functional; details: 30 µM
[7] = target: T4, Tyrosyl-tRNA synthetase, putative (Trypanosoma cruzi (strain CL Brener)) (UniProt Q4DSP6); test: Trypanosoma cruzi tyrosyl tRNA synthetase (TcYRS) _High Tyrosine SOP; format: functional; details: 30 µM; further: in the data most compounds retested in dose-response had high values
T4 sequence (whole entry): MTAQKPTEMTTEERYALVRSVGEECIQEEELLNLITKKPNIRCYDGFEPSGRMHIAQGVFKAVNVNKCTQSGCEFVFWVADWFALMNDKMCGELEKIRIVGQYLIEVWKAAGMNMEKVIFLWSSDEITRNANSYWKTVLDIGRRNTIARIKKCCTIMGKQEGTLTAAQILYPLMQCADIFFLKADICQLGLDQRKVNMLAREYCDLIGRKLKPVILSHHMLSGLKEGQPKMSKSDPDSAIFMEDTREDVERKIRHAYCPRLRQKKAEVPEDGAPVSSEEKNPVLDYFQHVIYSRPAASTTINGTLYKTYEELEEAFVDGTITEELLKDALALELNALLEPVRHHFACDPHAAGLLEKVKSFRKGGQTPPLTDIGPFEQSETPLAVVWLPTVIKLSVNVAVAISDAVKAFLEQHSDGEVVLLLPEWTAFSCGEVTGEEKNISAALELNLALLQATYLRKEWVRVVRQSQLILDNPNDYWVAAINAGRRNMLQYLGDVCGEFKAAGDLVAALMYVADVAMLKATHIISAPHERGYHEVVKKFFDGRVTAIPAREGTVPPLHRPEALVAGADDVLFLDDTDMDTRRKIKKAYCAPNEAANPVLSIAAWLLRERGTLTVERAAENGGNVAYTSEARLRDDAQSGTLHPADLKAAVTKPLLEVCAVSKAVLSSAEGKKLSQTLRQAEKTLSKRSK

[8] = target: T4, Tyrosyl-tRNA synthetase, putative (Trypanosoma cruzi (strain CL Brener)); test: Trypanosoma cruzi tyrosyl tRNA synthetase (TcYRS) SOP; format: functional; details: 30 µM
[9] = target: Chromo domain-containing protein 1 (Saccharomyces cerevisiae (strain ATCC 204508 / S288c) (Baker's yeast)) (UniProt P32657); test: ScCHD-1 Enzyme Inhibition Assay; format: functional; details: 30 µM; further: in the data most compounds retested in dose-response had high values
Chain of Chromo domain-containing protein 1 (Saccharomyces cerevisiae (strain ATCC 204508 / S288c) (Baker's yeast)) (P32657 whole entry, the tested form may be a part): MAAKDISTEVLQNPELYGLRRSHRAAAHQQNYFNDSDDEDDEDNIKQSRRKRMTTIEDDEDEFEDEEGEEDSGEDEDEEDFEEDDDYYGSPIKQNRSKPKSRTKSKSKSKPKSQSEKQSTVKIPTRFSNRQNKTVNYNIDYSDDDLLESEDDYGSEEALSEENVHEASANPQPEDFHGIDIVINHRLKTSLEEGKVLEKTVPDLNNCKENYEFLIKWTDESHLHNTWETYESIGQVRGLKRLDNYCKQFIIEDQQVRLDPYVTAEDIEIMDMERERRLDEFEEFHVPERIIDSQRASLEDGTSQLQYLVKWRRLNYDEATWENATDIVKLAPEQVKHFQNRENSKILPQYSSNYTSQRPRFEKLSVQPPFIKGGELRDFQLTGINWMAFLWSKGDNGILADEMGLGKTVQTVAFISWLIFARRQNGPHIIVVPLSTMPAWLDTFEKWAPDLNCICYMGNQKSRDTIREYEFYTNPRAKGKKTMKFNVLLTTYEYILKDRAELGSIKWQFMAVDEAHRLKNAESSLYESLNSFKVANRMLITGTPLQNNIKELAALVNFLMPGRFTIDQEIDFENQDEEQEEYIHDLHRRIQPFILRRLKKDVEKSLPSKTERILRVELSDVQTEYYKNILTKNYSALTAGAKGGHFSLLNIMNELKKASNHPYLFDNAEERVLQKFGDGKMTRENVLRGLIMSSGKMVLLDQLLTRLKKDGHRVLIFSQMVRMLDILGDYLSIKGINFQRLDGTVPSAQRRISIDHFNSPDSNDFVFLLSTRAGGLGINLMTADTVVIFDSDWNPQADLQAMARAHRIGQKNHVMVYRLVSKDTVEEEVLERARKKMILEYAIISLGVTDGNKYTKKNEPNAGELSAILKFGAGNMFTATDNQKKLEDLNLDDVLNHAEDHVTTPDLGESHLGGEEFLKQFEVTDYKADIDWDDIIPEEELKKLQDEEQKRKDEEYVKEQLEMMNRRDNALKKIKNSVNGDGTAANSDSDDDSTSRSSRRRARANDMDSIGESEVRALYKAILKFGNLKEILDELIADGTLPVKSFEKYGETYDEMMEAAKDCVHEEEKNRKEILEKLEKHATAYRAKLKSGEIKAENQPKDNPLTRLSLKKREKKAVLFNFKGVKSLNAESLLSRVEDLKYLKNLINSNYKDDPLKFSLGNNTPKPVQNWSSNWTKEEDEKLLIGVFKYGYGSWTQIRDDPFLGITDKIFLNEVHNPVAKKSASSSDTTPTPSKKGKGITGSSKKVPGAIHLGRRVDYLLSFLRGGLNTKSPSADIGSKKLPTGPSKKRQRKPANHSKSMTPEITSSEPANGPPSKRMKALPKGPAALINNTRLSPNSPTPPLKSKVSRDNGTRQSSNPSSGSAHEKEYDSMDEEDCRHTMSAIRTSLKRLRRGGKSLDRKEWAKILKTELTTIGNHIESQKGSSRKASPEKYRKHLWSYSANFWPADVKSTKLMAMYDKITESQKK

Row | SMILES | Percent Effect [1] | Percent Effect [2] | Percent Effect [3] | Percent Effect [4] | Percent Effect (Trypanosoma cruzi) | Percent Effect [5] | Percent Effect [6] | Percent Effect (Homo sapiens) | Percent Effect [7] | Percent Effect [8] | Percent Effect [9]
1 | CC(C)Cc1noc(CN2CCN(C(=O)c3cccc(F)c3)CC2)n1 | -4.75% | -2.74% | 1.5% | 5.59% | 1.39% | 0% | 1.97% | 0.357% | 4.17% | 1.24% | 6.05%
2 | CCS(=O)(=O)CCN1CCCC1c1noc(C2CC2)n1 (stereo not given) | -0.786% | 20.2% | -7.83% | -3.74% | -4.44% | 0% | 6.63% | 38.5% | -0.493% | -34.2% | -7.2%
3 | Cn1cc(CN2CCC3(C2)CN(Cc2ccsc2)C3)cn1 | -5.1% | 2.6% | -2.26% | 5.86% | 3.64% | 1.38% | 10.5% | -4.61% | 3.23% | 8.64% | 1.08%
4 | CCOc1ccccc1C(CC(=O)Nc1ccc(C)cn1)NC(C)=O (stereo not given) | -3.17% | 10.5% | 7.35% | 5.85% | 6.77% | 1.15% | 4.34% | 4.19% | 8.33% | 17.1% | -15.3%
5 | COCCNC(=O)[C@H]1CN(Cc2scnc2C)C[C@H]2OCC[C@@H]12 | -3.71% | 5.48% | 0.0499% | 5.36% | 3.77% | 1.2% | 1.11% | 4.51% | 5.21% | 16.1% | 1.51%
6 | CC(C)c1nn(C)c(Cl)c1CNC1CCOc2ccccc21 (stereo not given) | -3.65% | 8.11% | -0.168% | 9.16% | 2.32% | 0.185% | -1.79% | 31.4% | 8.91% | 23.2% | -2.97%
7 | Cc1csc(N2CCN(Cc3ccccn3)CC2C)n1 (stereo not given) | -3.15% | 5.48% | -20.3% | -2.48% | -2.74% | 0.909% | 13.3% | 19.9% | 9.68% | 12.5% | -2.29%
8 | CC(C)N(C)Cc1cn2c(n1)CN(Cc1ccsc1)CC2 | 5.48% | 11% | 1.28% | 6.24% | -5.56% | -3.19% | 9.33% | 18.4% | 7.29% | 8.64% | 2.73%
9 | COc1ccc(C2=C(C)C(N3CCc4ccccc43)=NS2(=O)=O)cc1 | -1.62% | 20.8% | -4.65% | -5.53% | 1.08% | 3.23% | 12.7% | 9.51% | -1.06% | 8.97% | -11.2%
10 | Cc1cccc(CN2C(=O)CC[C@@H]3[C@H]2CCN3Cc2ccc(C)s2)n1 | -2.54% | 2.67% | 9.98% | 2.33% | -1.57% | 0.233% | 9.43% | 6.8% | -1.06% | -3.85% | 2.14%
